High-throughput results deposited in PubChem by The Scripps Research Institute Molecular Screening Center.
PPARg SRC-1 ag: agonists of human PPARgamma SRC-1 coactivator recruitment. P37231. PPARgamma-SRC-1 coactivator recruitment biochemical assay. activation, % at 8 µM. 200,000 compounds, 0.41% hits. AID 631; in the data active means activation above about 19%;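 further: 0% = DMSO and 100% = reference agonist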
PPARg SRC-3 ag: agonists of human PPARgamma SRC-3 coactivator recruitment; activation, % at 8 µM; biochemical PPARgamma/SRC-3 coactivator recruitment assay; AID 731; P37231; 200,000 compounds, 0.26% hits; in the data active means activation above about 23%;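 further: 0% = DMSO and 100% = reference agonist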
SRC1 TRFRET art: TR-FRET artefact, counter-screen to PPARgamma/SRC-1 agonist assay | TR-FRET detection artefact counter-screen, emission ratio; active compounds read high | TR-FRET ratio at 8 µM | 99,000 compounds, 0.34% hits; in the data active means TR-FRET ratio above about 2300
PPARg SRC-2 ag: PPARgamma-driven SRC-2 recruitment agonism; PPARgamma LBD-SRC-2 recruitment, biochemical; activation, % at 8 µM; 200,000 compounds, 0.34% hits; P37231;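 further: 0% = vehicle and 100% = reference agonist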
SRC3 TRFRET art: counter-screen for PPARgamma SRC-3 recruitment agonists: TR-FRET artefact; PPARgamma/SRC-3 format; active compounds read high; TR-FRET ratio at 8 µM; 99,000 compounds, 0.39% hits; in the data active means TR-FRET ratio above about 2000
SRC2 TRFRET art: flags TR-FRET format artefacts in PPARgamma SRC-2 recruitment agonist screen; TR-FRET artefact counter-screen; active compounds read high; TR-FRET ratio at 8 µM; 200,000 compounds, 0.4% hits; in the data active means TR-FRET ratio above about 2000
PPARg SRC2 ag: confirmation of agonists of SRC-2 recruitment by human PPARgamma. shares compounds with PPARg SRC-3 ag. biochemical SRC-2 recruitment by PPARgamma. activation, % at 8 µM. 790 compounds, 52% hits;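 further: 0% = vehicle alone and 100% = reference agonist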
PPARg SRC1 ag: confirmation of agonists of SRC-1 recruitment by human PPARgamma; 790 compounds, 43% hits; shares compounds with PPARg SRC-3 ag; activation, % at 8 µM; PPARgamma–SRC-1 coactivator recruitment biochemical assay; in the data active means activation above about 20%;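 further: 0% = vehicle wells and 100% = reference agonist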
PPARg SRC3 ag: confirmation of agonists of SRC-3 recruitment by human PPARgamma; activation, % at 8 µM; shares compounds with PPARg SRC-3 ag; biochemical PPARgamma-SRC-3 coactivator recruitment, agonist mode; 790 compounds, 29% hits; in the data active means activation above about 24%;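 further: 0% = vehicle wells and 100% = reference agonist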
The depositor's hits bear a star; . = no result given. Only some compounds are listed: those with a hit (about 0.9% of all), similar ones and a draw of the others. Unless noted, no stated cut-off is given here; in the data, active means activation above about 22%; inactive means the rest.

SMILES | PPARg SRC-1 ag | PPARg SRC-3 ag | SRC1 TRFRET art | PPARg SRC-2 ag | SRC3 TRFRET art | SRC2 TRFRET art | PPARg SRC2 ag | PPARg SRC1 ag | PPARg SRC3 ag
Cc1cc(C)n(-c2ccc(C(=O)OCC(=O)c3ccc(Br)s3)cc2)n1 | 20* | 36* | . | 28* | . | 3035* | 29* | 22* | 20
COC(=O)c1sc(NC(=O)CSc2nnc(C(C)C)n2C)nc1C | 19* | 10 | . | 14 | . | 1715 | 0 | 0 | 0
COc1cccc(C2C(C(=O)c3cc4cccc(OC)c4o3)=C(O)C(=O)N2c2cc(C)on2)c1OC (stereo not drawn) | 33* | 45* | . | 35* | . | 2236* | 41* | 28* | 26*
Cc1cc(=S)c2cccc(C)c2[nH]1 | 16 | 20 | 2464* | 22* | 2209* | 2155* | 2 | 3 | 2
Cc1noc(C)c1S(=O)(=O)N(CC(=O)Nc1ccc2c(c1)OCO2)c1ccc(C(C)C)cc1 | 4 | 5 | . | 11 | . | 1718 | . | . | .
Brc1cc2c(cc1C1Nc3ccccc3C3C=CCC31)OCO2 (stereo not drawn) | 2 | -2 | 1682 | 3 | 1653 | 1622 | . | . | .
O=c1c2cn[nH]c2nc(SCc2ccccc2F)n1-c1ccc(Br)cc1 | 7 | 3 | 1760 | -1 | 1579 | 1610 | . | . | .
N#Cc1cc2c(nc1SCc1cccc(Cl)c1)CCCCC2 | 18 | -2 | . | 17 | . | 1696 | . | . | .
Cc1ccc(S(=O)(=O)NCC(=O)OCC(=O)c2ccc(Br)s2)cc1 | 36* | 66* | . | 55* | . | 1836 | 51* | 32* | 35*
COc1cnn(-c2ccc(C)cc2)c(=O)c1SCc1ccccc1 | 3 | 17 | . | 0 | . | 1514 | . | . | .
N#Cc1c(-c2ccco2)nc(SCC(=O)Nc2ccc(S(N)(=O)=O)cc2)[nH]c1=O | 5 | -3 | . | 7 | . | 1576 | . | . | .
CCN(C(=O)CCCC(=O)N(CC)c1ccccc1)c1ccccc1 | 8 | 5 | 1928 | 2 | 1569 | 1413 | . | . | .
O=C(CSc1ncnc2c1oc1ccccc12)OCc1ccccc1 | 46* | 42* | . | 55* | . | 2399* | 41* | 34* | 29*
O=C1CCCN1CCCNC(=S)Nc1ccc(Nc2ccccc2)cc1 | 24* | 11 | 2144 | 14 | 1767 | 1621 | 9 | 5 | 5
Cc1ccccc1Nc1nc(-c2ccccc2)c(C(=O)Nc2cccnc2)s1 | 24* | 18 | 2835* | 26* | 2456* | 1978* | 44* | 36* | 26*
C=CCn1c(NC(=O)c2ccc(Br)o2)c(S(=O)(=O)c2ccccc2)c2nc3ccccc3nc21 | 34* | 27* | . | 6 | . | 1627 | 8 | 6 | 4
COc1cccc(-c2csc(N3CCN(C(=S)Nc4ccccc4Cl)CC3)n2)c1 | 0 | 4 | . | 3 | . | 1818 | . | . | .
COc1ccc(NC(=O)CC(C)c2ccccc2)c([N+](=O)[O-])c1 (stereo not drawn) | 4 | 1 | 2078 | -2 | 1688 | 1518 | . | . | .
O=C(c1ccc2c(c1)OCO2)N1CCN(c2ccccc2)CC1 | 4 | 26* | . | 13 | . | 1552 | 1 | 3 | 3
Cc1cc(NC(=O)c2cc(-c3cccs3)nc3ccccc23)no1 | 5 | 8 | . | 16 | . | 1659 | . | . | .
CCOc1ccc(N2CC(C(=O)Nc3ccccc3F)CC2=O)cc1 (stereo not drawn) | 1 | -3 | . | -2 | . | 1640 | . | . | .
CCn1c(=O)cc(OCC(=O)N2CCCCCC2)c2ccccc21 | 5 | 1 | . | 4 | . | 1453 | . | . | .
COCCN1C(=O)C(O)=C(C(=O)c2cccs2)C1c1ccccc1 (stereo not drawn) | 19* | 14 | . | 3 | . | 1641 | 20 | 12 | 11
C#CCn1c(=NC(=O)c2sc3ccccc3c2Cl)sc2cc(S(N)(=O)=O)ccc21 | 13 | 16 | 2366* | 33* | 2062* | 2057* | 33* | 22* | 15
C=CCn1c(-c2cc(Cl)ccc2OC)n[nH]c1=S | 19* | 20 | . | 26* | . | 1913 | 30* | 22* | 21
